Laboratory results from PMC5540273 (PLoS ONE, 2017).
Where “and” joins values, the source holds several entries; their conditions need not be identical. Equal values may be shown once. Read-outs that look alike come from different tables or passages of the source.

Legend:
MRCKA = settings: concentration: 1 μM, replicates: in singlicate, n = 1
MRCKB = test system: T1, MRCKB; settings: concentration: 1 μM, replicates: in singlicate; n = 1
T1 construct: gene CDC42BPB

MST1R = settings: concentration: 1 μM, replicates: in singlicate, n = 1
MST1 = test system: T2, MST1; settings: concentration: 1 μM, replicates: in singlicate; n = 1
T2 construct: gene STK4

MST2 = test system: T3, MST2; settings: concentration: 1 μM, replicates: in singlicate, n = 1
T3 construct: gene STK3

MST3 = test system: T4, MST3; settings: concentration: 1 μM, replicates: in singlicate; n = 1
T4 construct: gene STK24

MST4 = settings: concentration: 1 μM, replicates: in singlicate; n = 1
MTOR = settings: concentration: 1 μM, replicates: in singlicate, n = 1
MUSK = settings: concentration: 1 μM, replicates: in singlicate; n = 1
MYLK2 = settings: concentration: 1 μM, replicates: in singlicate; n = 1
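Note: KINOMEscan kinase panel screen.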

Row | SMILES | %Inh (MRCKA) [%] | %Inh (MRCKB) [%] | %Inh (MST1R) [%] | %Inh (MST1) [%] | %Inh (MST2) [%] | %Inh (MST3) [%] | %Inh (MST4) [%] | %Inh (MTOR) [%] | %Inh (MUSK) [%] | %Inh (MYLK2) [%] | %Inh (MRCKA; 1 µM) | %Inh (MST1R; 1 µM) | %Inh (MST2; 1 µM) | %Inh (MTOR; 1 µM)
1 | CSc1nn2c(=O)cc(N3CCOCC3)nc2n1Cc1cccc(Cl)c1Cl [GSK2347225] | 29 | 4 | 59 | 6 | 0 | 4 | 0 | 28 | 16 | 15 |  |  |  | 
2 | O=c1cc(N2CCOCC2)nc2n(Cc3cccc(Cl)c3)ccn12 [GSK2296823] | 7 | 16 | 17 | 0 | 11 | 0 | 0 | 62 | 11 | 2 |  |  |  | 
3 | CN1CCC(n2cnc(-c3ccc(F)cc3)c2-c2ccnc(NC3CCNCC3)n2)CC1 [SB-229482] | 6 | 0 | 33 | 3 | 24 | 0 | 0 | 0 | 0 | 21 |  |  |  | 
4 | COC(=O)c1c(-c2ccccc2)c2cc(Cl)ccc2c(=O)n1Cc1ccc(S(C)(=O)=O)cc1 | 0 | 0 | 24 | 1 | 18 | 7 | 0 | 0 | 0 | 0 |  |  |  | 
5 | FC(F)(F)c1ccc(-c2nn3ncccc3c2-c2ccnc(Nc3cccc(C(F)(F)F)c3)n2)cc1 [GW828205] | 31 | 17 | 0 | 0 | 21 | 0 | 0 | 0 | 0 | 0 |  |  |  | 
6 | COc1ccc(Nc2nccc(N3CCC(NC(=O)Nc4ccc5c(c4)OCO5)C3)n2)cc1 (stereo not drawn) [GSK1379745] | 11 | 0 | 0 | 6 | 0 | 32 | 0 | 35 | 17 | 6 |  |  |  | 
7 | COc1ccc(NC(=O)c2ccc(-c3cc(-c4nnc(C)o4)ccc3C)cc2)cc1 [GW595885] | 0 | 3 | 34 | 0 | 0 | 0 | 0 | 14 | 12 | 0 |  |  |  | 
8 | Clc1cc(Nc2ncnc3cc[nH]c23)ccc1OCc1ccccn1 | 0 | 8 | 37 | 12 | 48 | 28 | 0 | 0 | 13 | 11 |  |  |  | 
9 | CCn1c(-c2ccncc2)nc2cnccc21 [SB-735216] | 23 | 0 | 27 | 0 | 0 | 0 | 13 | 0 | 5 | 15 |  |  |  | 
10 | Cc1cccc(-c2nc(Nc3ccc4[nH]nnc4c3)c3ccccc3n2)n1 [GW867587] | 0 | 2 | 0 | 0 | 0 | 0 | 0 | 5 | 2 | 0 |  |  |  | 
11 | COc1ccc(-c2nc3n(c2-c2ccncc2)CCC3)cc1 [SKF-104493] |  | 0 |  | 0 |  | 0 | 0 |  | 3 | 0 | 0% and 2% | 19% and 14% | 4% and 16% | 0% and 11%
12 | Cl.c1ccc(Cn2ncc3cc(Nc4ncnc5ccccc45)ccc32)cc1 [GW273749] | 10 | 0 | 27 | 0 | 8 | 0 | 0 | 8 | 0 | 2 |  |  |  | 
13 | COc1ccc(-c2oc3ncnc(N)c3c2-c2ccc(OC)cc2)cc1 [SB-589132] | 0 | 0 | 46 | 7 | 0 | 0 | 0 | 75 | 17 | 0 |  |  |  | 
14 | COC(=O)c1cccc(NC(=O)NCCNc2ccnc(Nc3ccc(F)cc3)n2)c1 [GSK1379883] | 0 | 0 | 25 | 0 | 5 | 0 | 0 | 37 | 4 | 0 |  |  |  | 
15 | Cl.O=S(=O)(c1cccc(F)c1)c1ccc(Nc2ncnc3cc(Br)sc23)cc1Cl [GSK306886] | 18 | 9 | 20 | 0 | 9 | 2 | 0 | 12 | 8 | 3 |  |  |  | 
16 | Cn1ccc2ncnc(Nc3ccc(Oc4cccc(Cl)c4)c(Cl)c3)c21 | 0 | 0 | 42 | 6 | 25 | 10 | 0 | 0 | 3 | 20 |  |  |  | 
17 | CNc1nccc(-c2c(-c3ccc(F)cc3)ncn2CCCN2CCOCC2)n1 [SB-222516] | 8 | 0 | 0 | 0 | 14 | 14 | 0 | 11 | 0 | 0 |  |  |  | 

Row | SMILES | %Inh (MRCKA) [%] | %Inh (MRCKB) [%] | %Inh (MST1R) [%] | %Inh (MST1) [%] | %Inh (MST2) [%] | %Inh (MST3) [%] | %Inh (MST4) [%] | %Inh (MTOR) [%] | %Inh (MUSK) [%] | %Inh (MYLK2) [%] | %Inh (MRCKA; 1 µM) | %Inh (MST1R; 1 µM) | %Inh (MST2; 1 µM) | %Inh (MTOR; 1 µM)
18 | CC(C)(C)OC(=O)NC1CCCN(c2cc(-c3ccc4c(N)n[nH]c4c3)nc(N)n2)C1 (stereo not drawn) [GSK2286096] | 9 | 0 | 31 | 0 | 0 | 6 | 0 | 8 | 0 | 24 |  |  |  | 
19 | C[C@H]1CC[C@@H](C(=O)Nc2ccccc2)CN1c1cc(-c2ccc3c(N)n[nH]c3c2)nc(N)n1 [GSK2283293] | 65 | 0 | 17 | 0 | 0 | 0 | 0 | 8 | 13 | 1 |  |  |  | 
20 | Fc1ccc(-c2ncn(CCCNCc3ccccc3)c2-c2ccncc2)cc1 | 0 | 18 | 18 | 2 | 39 | 11 | 0 | 11 | 9 | 0 |  |  |  | 
21 | Cc1cc(N2CCC(NS(=O)(=O)c3ccc(F)cc3)CC2)nc(Nc2cccc(C#N)c2)n1.O=C(O)C(F)(F)F [GSK1653537] | 0 | 0 | 17 | 8 | 0 | 7 | 0 | 6 | 8 | 0 |  |  |  | 
22 | O=C(Nc1n[nH]c2nc(-c3ccco3)c(Br)cc12)c1ccc(CN2CCCC2)cc1.O=C(O)[C@H](O)[C@@H](O)C(=O)O [SB-742352] | 0 | 0 | 0 | 0 | 17 | 0 | 9 | 0 | 9 | 96.3 |  |  |  | 
23 | CCC(CC)(CC)n1cnc2c(N)ncnc21 [SKF-97620] | 0 | 13 | 0 | 6 | 7 | 10 | 30 | 14 | 11 | 19 |  |  |  | 
24 | Cl.Cl.c1ccc(-c2cc3ccncc3cc2OC2CCNCC2)cc1 [GSK1122999] | 52 | 17 | 53 | 21 | 6 | 12 | 0 | 12 | 13 | 20 |  |  |  | 
25 | COc1cc2ncnc(Nc3ccc(OCc4ccccc4Br)c(Cl)c3)c2cc1OC.Cl [GI261590] | 23 | 0 | 48 | 10 | 0 | 0 | 0 | 24 | 12 | 0 |  |  |  | 
26 | Fc1cccc(COc2ccc(Nc3ncnc4sc(-c5ccc[nH]5)cc34)cc2Cl)c1 [GW707818] | 23 | 6 | 33 | 0 | 18 | 8 | 0 | 13 | 0 | 14 |  |  |  | 
27 | CNc1nccc(-c2c(-c3ccc(F)cc3)ncn2C2CCN(C)CC2)n1 [SB-222903] | 0 | 5 | 0 | 0 | 0 | 0 | 0 | 18 | 0 | 0 |  |  |  | 
28 | O=C(NCCCN1CCCC1=O)c1cnc(NCc2cc(Cl)ccc2Cl)nc1NC1CCNCC1 | 0 | 0 | 72 | 8 | 0 | 32 | 44 | 36 | 7 | 1 |  |  |  | 
29 | Cn1ccc2ncnc(Oc3ccc(NC(=O)Nc4cccnc4)c(Cl)c3)c21 | 0 | 0 | 15 | 12 | 0 | 10 | 0 | 0 | 7 | 0 |  |  |  | 
30 | FC(F)(F)c1cc(Nc2nccc(-c3c(-c4ccc(Cl)cc4)nn4ncccc34)n2)ccc1Cl [GW829351] | 0 | 9 | 0 | 0 | 3 | 0 | 0 | 0 | 0 | 0 |  |  |  | 
31 | Nc1nc(-c2ccc3c(N)n[nH]c3c2)cc(N2CCC[C@@H](C(=O)Nc3ccccc3)C2)n1.O=C(O)C(F)(F)F.O=C(O)C(F)(F)F [GSK2288359] | 2 | 0 | 14 | 0 | 30 | 0 | 0 | 15 | 4 | 5 |  |  |  | 
32 | Cc1ccc(C)c(NC(=O)NCCNc2ccnc(Nc3ccc(F)cc3)n2)c1 [GSK1379878] | 12 | 0 | 7 | 0 | 0 | 0 | 0 | 2 | 0 | 0 |  |  |  | 
33 | N#Cc1ccc(Oc2ccc(Nc3ncnc4cc[nH]c34)cc2Cl)cc1 | 12 | 32 | 11 | 10 | 19 | 24 | 0 | 13 | 6 | 16 |  |  |  | 
